Most compounds without a hit are left out; they make up all but 11% or so of the library.
L3MBTL1 block: qHTS Assay for the Inhibitors of L3MBTL1. Lethal(3)malignant brain tumor-like protein 1 (Homo sapiens), Q9Y468. AlphaScreen L3MBTL1–H3K9me1 peptide binding. Potency, µM (highest dose often 57.1 µM), actives largely listed as inhibitors. actives 0.66% (n = 230,000). AID 485360, 2010; further: nearly all actives have a fitted effect of over 60% in size
Target sequence (Q9Y468 whole entry, looked up): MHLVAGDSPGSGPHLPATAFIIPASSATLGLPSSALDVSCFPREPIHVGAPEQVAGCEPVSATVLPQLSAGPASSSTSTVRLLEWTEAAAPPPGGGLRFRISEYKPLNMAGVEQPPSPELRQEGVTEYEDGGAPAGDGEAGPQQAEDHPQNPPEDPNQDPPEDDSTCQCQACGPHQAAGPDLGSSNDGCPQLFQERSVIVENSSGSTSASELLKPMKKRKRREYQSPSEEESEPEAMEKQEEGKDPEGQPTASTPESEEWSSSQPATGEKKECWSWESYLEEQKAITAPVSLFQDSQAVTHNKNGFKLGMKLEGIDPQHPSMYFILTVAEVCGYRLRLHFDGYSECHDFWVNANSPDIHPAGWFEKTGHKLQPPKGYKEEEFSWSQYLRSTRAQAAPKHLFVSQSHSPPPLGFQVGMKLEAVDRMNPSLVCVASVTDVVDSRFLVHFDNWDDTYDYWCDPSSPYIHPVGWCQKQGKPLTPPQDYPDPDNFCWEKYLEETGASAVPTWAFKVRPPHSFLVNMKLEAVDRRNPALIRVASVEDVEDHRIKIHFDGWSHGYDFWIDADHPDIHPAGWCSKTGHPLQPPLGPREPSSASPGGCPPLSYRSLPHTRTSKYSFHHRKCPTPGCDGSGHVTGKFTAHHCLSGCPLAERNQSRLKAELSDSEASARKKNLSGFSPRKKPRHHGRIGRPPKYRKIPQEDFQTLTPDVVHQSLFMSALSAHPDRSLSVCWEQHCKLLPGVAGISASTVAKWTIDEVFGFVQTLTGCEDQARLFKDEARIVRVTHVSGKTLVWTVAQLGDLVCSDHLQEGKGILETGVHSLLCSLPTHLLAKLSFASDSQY
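Read-out is AlphaScreen signal from streptavidin donor and nickel chelate acceptor beads (10 ug/mL final each) bridging L3MBTL1 (50 nM) and biotinylated K9-monomethylated H3(1-15) peptide (75 nM), after 30 min compound exposure at room temperature.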
G9a block: qHTS Assay for Inhibitors of Histone Lysine Methyltransferase G9a; G9a H3K9 monomethylation, AlphaScreen, 2 h; actives 8.8% (n = 350,000); Potency, µM (doses to about 102 µM), hits mostly inhibitors; further: nearly all actives have a fitted effect of over 75% in size
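Quantitative HTS format: methyltransferase activity on a biotin-tagged H3K9 peptide is measured by AlphaScreen, using a rabbit anti-monomethyl-H3K9 antibody with streptavidin donor and anti-IgG acceptor beads. Final levels are 20 nM enzyme, 500 nM peptide, 20 uM SAM; 2 h RT.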
HP1b binding inh: HTS for Inhibitors of HP1-beta Chromodomain Interactions with Methylated Histone Tails | Chromobox protein homolog 1 (Homo sapiens), P83916 | AlphaScreen HP1-beta / biotin-H3K9me3 peptide binding | Potency, µM (series often up to 114 µM), usual class: inhibitors | actives 0.56% (n = 390,000); further: nearly all actives have a fitted effect of over 70% in size
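Compound inhibition of the preformed complex between 50 nM HP1-beta and 50 nM biotinylated H3K9me3 peptide was read by AlphaScreen. Buffer was PBS pH 7.4 with 0.01% Tween-20. Incubations ran 30 min at room temperature, with 10 ug/mL donor/acceptor beads.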
JMJD2A Tudor: qHTS Assay for Inhibitors of JMJD2A-Tudor Domain; Lysine-specific demethylase 4A (Homo sapiens), O75164; AlphaScreen JMJD2A-Tudor / H3K4me3 peptide binding; Potency, µM (doses to about 114 µM), actives largely listed as inhibitors; actives 4.4% (n = 390,000); further: nearly all actives have a fitted effect of over 50% in size
BAZ2B inh: qHTS Assay for Inhibitors of BAZ2B; Bromodomain adjacent to zinc finger domain protein 2B (Homo sapiens), Q9UIF8; Potency, µM (doses to about 114 µM), most hits filed as inhibitors; actives 4.4% (n = 360,000); AlphaScreen BAZ2B-H3K14Ac peptide displacement; further: nearly all actives have a fitted effect of over 60% in size
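BAZ2B (50 nM) with biotin-H3(5-23)K14Ac peptide (50 nM) in PBS pH 7.4, 0.01% Tween-20, preformed 30 min, then compound 30 min at room temperature; top concentration 110uM. AlphaScreen streptavidin donor/nickel chelate acceptor beads (10 ug/mL final), 20 min dark, signal read.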
Of the large screens only hits and unclear results are named; the others gave an inactive call. The call rests on the fitted dose curve; in most records, active means well fitted inhibition curve with a large enough effect; inconclusive means small, poorly fitted or top-dose-only effect; inactive means no such curve, though single readings can be large or run the other way.

CCC(C)NCCCCOc1ccc(C)cc1[N+](=O)[O-] (stereo unspecified)	HP1b binding inh inconclusive, JMJD2A Tudor 3.5µM, BAZ2B inh 45µM
Cc1ccc(NC(=O)c2ccccc2)cc1	none
CN(C)c1ccc(N=Cc2nc(-c3ccccc3)oc2O)cc1	none
O=C(Nc1csc([N+](=O)[O-])c1)Nc1ccccc1Cl	none (no result: L3MBTL1 block)
CC(C)CC(C(=O)NCC1CCN(Cc2ccc(F)cc2)CC1)N1Cc2ccccc2C1=O (stereo unspecified)	none (no result: L3MBTL1 block)
O=C(CCCn1c(=O)c2ccccc2n(Cc2cccc(F)c2)c1=O)NCc1ccccc1Cl	none (no result: L3MBTL1 block)
Cc1cc(=O)n2nc(N3CCCC(C(=O)NC4CCC(C)CC4)C3)sc2n1 (stereo unspecified)	none (no result: L3MBTL1 block)
C=CCc1cccc2cc(C(=O)N3CCN(C(=O)c4ccccc4)CC3)c(=O)oc12	G9a block 14µM, BAZ2B inh inconclusive (no result: L3MBTL1 block)
Cc1ccc(NC(=S)c2ccc(N(C)C)cc2)cc1	none
N#CC1=C2SCN(Cc3ccccc3)CN2C(=O)CC1c1cccs1 (stereo unspecified)	G9a block 2µM
COC(=O)c1sc2ncn(CC(=O)N(C)C3CCCCC3)c(=O)c2c1C	none (no result: L3MBTL1 block)
COc1ccc(C(=O)N2CCN(Cc3ccccc3C(F)(F)F)CC2)cc1	G9a block 20µM, HP1b binding inh inconclusive, JMJD2A Tudor 25.1µM, BAZ2B inh inconclusive
c1ccc(-c2nc3ccccc3[nH]2)cc1	none (no result: L3MBTL1 block)
CCOC(=O)c1cc(S(=O)(=O)N2CCN(c3ccc(C)cc3C)CC2)[nH]n1	G9a block 3.98µM, JMJD2A Tudor inconclusive, BAZ2B inh 50.1µM (no result: L3MBTL1 block)
COc1ccc(NC(=O)c2c[nH]c(=O)n(-c3ccc(C)c(C)c3)c2=O)cc1OC	none
O=C(CCc1n[nH]c(=O)[nH]c1=O)Nc1cccc([N+](=O)[O-])c1	G9a block 50.1µM, JMJD2A Tudor inconclusive (no result: L3MBTL1 block, BAZ2B inh)
CCOC(=O)c1c(C)[nH]c(CCC(=O)Nc2cc(C)cc(C)c2)c1C	none (no result: L3MBTL1 block)
CCOCCn1c(SC)nc2c1c(=O)[nH]c(=O)n2C	G9a block inconclusive, HP1b binding inh inconclusive, JMJD2A Tudor 89µM
C/C=C/C=N/Nc1nc(C)cc(=O)[nH]1	G9a block 3.55µM, JMJD2A Tudor 1.58µM, BAZ2B inh 50.1µM
Cc1nn(-c2ccc(F)cc2)c(-n2cccc2)c1C(=O)NCCCN1CCN(c2cccc(Cl)c2)CC1	G9a block inconclusive, JMJD2A Tudor inconclusive, BAZ2B inh inconclusive (no result: L3MBTL1 block)
Cc1noc(C)c1-c1ccc2ncnc(NCc3ccc(C(F)(F)F)o3)c2c1	none (no result: L3MBTL1 block, G9a block, HP1b binding inh, BAZ2B inh)
COc1ccc(-c2nn3c(=O)cc(CN4CCN(C(=O)Nc5cc(C)ccc5C)CC4)nc3s2)cc1	none (no result: L3MBTL1 block)
COC(=O)c1cc(-c2ccccc2)sc1N	G9a block 4.5µM, HP1b binding inh inconclusive, JMJD2A Tudor inconclusive, BAZ2B inh inconclusive (no result: L3MBTL1 block)
C/C(=N\O)C(C)/[N+]([O-])=C/c1nc(C)c(C)n1O (stereo unspecified)	JMJD2A Tudor 7.08µM (no result: L3MBTL1 block, G9a block, BAZ2B inh)
Cc1ccc2nc3c(nc2c1C)C(O)=C3O	G9a block 13µM, HP1b binding inh inconclusive (no result: L3MBTL1 block)
N#C/C(=C/c1ccc(-c2ccccc2[N+](=O)[O-])o1)C(N)=O	none
COc1ccc(C2C(C(=O)c3sc(C)nc3C)=C(O)C(=O)N2CCN(C)C)cc1OC (stereo unspecified)	none

Screening data as filed in PubChem.
